The full data set covers some 8,800 targets. This sample favours those with a hit. About 0.5% of all pairs of compound and target were hits.
Key:
Assay in all cases: log2 fold change, soluble protein after heating vs DMSO (PISA); higher = thermal stabilisation; K562 lysate, 10 uM; active = over 0.2 and 3.5 SD of the protein, either way, in both replicates (recomputed)
duvelisib = compound: C[C@H](Nc1ncnc2nc[nH]c12)c1cc2cccc(Cl)c2c(=O)n1-c1ccccc1 [duvelisib]
Outline: (§1)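 A 30 min treatment with 10 μM compound was applied to crude K562 extract at 1 mg/mL protein in PBS pH 7.4 with 1 mM MgCl2. Heating for 3 min spanned 48°C-58°C, after which aliquots were pooled, adjusted to 0.5% NP-40 at 4°C and spun at 21,000xg for 90 min. TMTpro 16plex LC-MS/MS of the supernatant, with channel sums equalised, gave values recorded as log-two fold change in thermal stability against solvent controls, from duplicates.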

tozasertib = compound: Cc1cc(Nc2cc(N3CCN(C)CC3)nc(Sc3ccc(NC(=O)C4CC4)cc3)n2)n[nH]1 [tozasertib]
Outline: as §1

dasatinib = compound: Cc1nc(Nc2ncc(C(=O)Nc3c(C)cccc3Cl)s2)cc(N2CCN(CCO)CC2)n1 [dasatinib]
Outline: as §1

[1] = compound: Cn1cc(-c2ccc3c(c2)CCN3C(=O)Cc2cccc(C(F)(F)F)c2)c2c(N)ncnc21
Outline: as §1

[2] = compound: NC1(c2ccc(-c3nc4ccn5c(=O)[nH]nc5c4cc3-c3ccccc3)cc2)CCC1
Outline: as §1

lapatinib = compound: CS(=O)(=O)CCNCc1ccc(-c2ccc3ncnc(Nc4ccc(OCc5cccc(F)c5)c(Cl)c4)c3c2)o1 [lapatinib]
Outline: as §1

pictilisib = compound: CS(=O)(=O)N1CCN(Cc2cc3nc(-c4cccc5[nH]ncc45)nc(N4CCOCC4)c3s2)CC1 [pictilisib]
Outline: as §1

crizotinib = compound: C[C@@H](Oc1cc(-c2cnn(C3CCNCC3)c2)cnc1N)c1c(Cl)ccc(F)c1Cl [crizotinib]
Outline: as §1

[3] = compound: C[C@H](C1=CC=C(C=C1)C(=O)NC2=C3C=CNC3=NC=C2)N
Outline: as §1

gandotinib = compound: Cc1cc(Nc2cc(CN3CCOCC3)c3nc(C)c(Cc4ccc(Cl)cc4F)n3n2)n[nH]1 [gandotinib]
Outline: as §1

doramapimod = compound: Cc1ccc(-n2nc(C(C)(C)C)cc2NC(=O)Nc2ccc(OCCN3CCOCC3)c3ccccc23)cc1 [doramapimod]
Outline: as §1

bafetinib = compound: Cc1ccc(NC(=O)c2ccc(CN3CC[C@H](N(C)C)C3)c(C(F)(F)F)c2)cc1Nc1nccc(-c2cncnc2)n1 [bafetinib]
Outline: as §1

[4] = compound: Cc1cccc(CC(=O)N2CCc3c2ccc(-c2cn(C)c4ncnc(N)c24)c3F)n1
Outline: as §1

nilotinib = compound: Cc1cn(-c2cc(NC(=O)c3ccc(C)c(Nc4nccc(-c5cccnc5)n4)c3)cc(C(F)(F)F)c2)cn1 [nilotinib]
Outline: as §1

[5] = compound: Cc1nc(Nc2n[nH]c3c2CN(C(=O)N[C@H](CN(C)C)c2ccccc2)C3(C)C)c2sccc2n1
Outline: as §1

[6] = compound: Cc1ncc(-c2ccnc(Nc3ccc(S(C)(=O)=O)cc3)n2)n1C(C)C
Outline: as §1

quisinostat = compound: Cn1cc(CNCC2CCN(c3ncc(C(=O)NO)cn3)CC2)c2ccccc21 [quisinostat]
Outline: as §1

tipifarnib = compound: Cn1cncc1[C@@](N)(c1ccc(Cl)cc1)c1ccc2c(c1)c(-c1cccc(Cl)c1)cc(=O)n2C [tipifarnib]
Outline: as §1

[7] = compound: NC(=O)Nc1cc(-c2cccc(F)c2)sc1C(=O)N[C@H]1CCCNC1
Outline: as §1

[8] = compound: NC(=O)c1cnc(N[C@@H]2CCCC[C@@H]2N)nc1Nc1cccc(-n2nccn2)c1
Outline: as §1

Measured: log2 fold change

YBEY (UniProt P58557)
Sequence of UniProt P58557 (P58557 whole entry, looked up): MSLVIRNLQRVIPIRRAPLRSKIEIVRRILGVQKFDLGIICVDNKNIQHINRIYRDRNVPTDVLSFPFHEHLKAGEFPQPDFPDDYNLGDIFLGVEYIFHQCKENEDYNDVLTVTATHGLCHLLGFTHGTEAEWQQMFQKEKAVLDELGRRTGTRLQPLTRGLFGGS
inactive: duvelisib 0.049 | tozasertib 0.035 | dasatinib 0.067 | [1] -0.083 | [2] 0.044

ZNF845 (UniProt Q96IR2)
Sequence of UniProt Q96IR2 (Q96IR2 whole entry, looked up): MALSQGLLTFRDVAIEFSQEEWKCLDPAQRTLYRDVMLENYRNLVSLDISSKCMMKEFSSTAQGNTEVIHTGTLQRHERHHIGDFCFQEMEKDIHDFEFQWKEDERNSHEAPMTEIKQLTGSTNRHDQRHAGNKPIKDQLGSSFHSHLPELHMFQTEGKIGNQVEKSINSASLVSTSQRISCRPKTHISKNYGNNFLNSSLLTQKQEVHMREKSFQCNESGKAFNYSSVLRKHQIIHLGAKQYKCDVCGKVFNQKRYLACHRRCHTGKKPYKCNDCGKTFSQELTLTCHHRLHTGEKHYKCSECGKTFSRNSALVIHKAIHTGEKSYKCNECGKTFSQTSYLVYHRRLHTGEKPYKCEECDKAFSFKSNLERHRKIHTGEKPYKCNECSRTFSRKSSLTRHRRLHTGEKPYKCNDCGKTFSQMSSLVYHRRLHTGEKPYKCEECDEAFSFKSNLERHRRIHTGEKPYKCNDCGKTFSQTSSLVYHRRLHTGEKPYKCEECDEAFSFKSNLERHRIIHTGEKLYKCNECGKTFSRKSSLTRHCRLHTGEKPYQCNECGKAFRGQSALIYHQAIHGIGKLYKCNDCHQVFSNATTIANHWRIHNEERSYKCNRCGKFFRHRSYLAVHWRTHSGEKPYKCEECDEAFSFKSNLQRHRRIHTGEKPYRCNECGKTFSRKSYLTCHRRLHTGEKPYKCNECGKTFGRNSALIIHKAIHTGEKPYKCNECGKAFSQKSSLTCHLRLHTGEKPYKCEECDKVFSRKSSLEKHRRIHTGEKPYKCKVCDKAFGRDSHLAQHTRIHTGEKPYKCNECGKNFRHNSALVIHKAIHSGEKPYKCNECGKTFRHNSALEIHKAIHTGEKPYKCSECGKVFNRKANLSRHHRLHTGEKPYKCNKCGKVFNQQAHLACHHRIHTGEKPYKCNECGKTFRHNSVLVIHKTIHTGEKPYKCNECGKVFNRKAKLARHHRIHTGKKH
inactive: lapatinib 0.012 | pictilisib -0.013 | crizotinib 0.018 | [3] -0.069 | duvelisib -0.023 | gandotinib 0.015 | doramapimod 0.16 | bafetinib -0.031 | [4] 0.017 | nilotinib 0 | [5] 0.087 | dasatinib -0.038 | [6] -0.053 | [1] 0.021 | quisinostat -0.033 | tipifarnib -0.006 | [7] 0.122 | [8] 0.016 | [2] 0.163

UNKL (UniProt E9PDK2)
inactive: pictilisib -0.113 | crizotinib -0.078 | duvelisib 0.184 | tozasertib -0.039 | doramapimod 0.07 | bafetinib -0.041 | dasatinib -0.216 | [1] 0.006 | quisinostat 0.015 | [7] 0.045

VHL (UniProt P40337)
Sequence of UniProt P40337 (P40337 whole entry, looked up): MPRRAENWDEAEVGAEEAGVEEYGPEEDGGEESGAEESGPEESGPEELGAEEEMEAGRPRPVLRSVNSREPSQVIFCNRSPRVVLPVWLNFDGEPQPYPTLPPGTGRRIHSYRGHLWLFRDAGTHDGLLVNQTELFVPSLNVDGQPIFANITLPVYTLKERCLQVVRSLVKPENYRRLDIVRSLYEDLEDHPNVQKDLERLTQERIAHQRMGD
active: [3] -0.538
inactive: pictilisib -0.003 | crizotinib 0.017 | duvelisib 0.148 | gandotinib -0.08 | tozasertib 0 | doramapimod -0.011 | bafetinib 0.092 | [4] -0.021 | nilotinib -0.01 | [5] 0.04 | dasatinib 0 | [6] -0.056 | [1] 0.079 | quisinostat -0.056 | tipifarnib 0.022 | [7] 0.077 | [2] 0.04

ZDHHC17 (UniProt Q8IUH5)
active: [3] -0.778
inactive: lapatinib 0.042 | crizotinib 0.098 | duvelisib -0.301 | gandotinib 0.037 | tozasertib -0.025 | doramapimod 0.11 | [4] 0.17 | nilotinib -0.164 | [5] 0.039 | dasatinib -0.096 | [6] -0.115 | [1] -0.028 | quisinostat 0.045 | tipifarnib 0.118 | [7] -0.118 | [8] -0.047

ZSWIM8 isoform 4 (UniProt A7E2V4)
Sequence of UniProt A7E2V4 (A7E2V4 whole entry, looked up): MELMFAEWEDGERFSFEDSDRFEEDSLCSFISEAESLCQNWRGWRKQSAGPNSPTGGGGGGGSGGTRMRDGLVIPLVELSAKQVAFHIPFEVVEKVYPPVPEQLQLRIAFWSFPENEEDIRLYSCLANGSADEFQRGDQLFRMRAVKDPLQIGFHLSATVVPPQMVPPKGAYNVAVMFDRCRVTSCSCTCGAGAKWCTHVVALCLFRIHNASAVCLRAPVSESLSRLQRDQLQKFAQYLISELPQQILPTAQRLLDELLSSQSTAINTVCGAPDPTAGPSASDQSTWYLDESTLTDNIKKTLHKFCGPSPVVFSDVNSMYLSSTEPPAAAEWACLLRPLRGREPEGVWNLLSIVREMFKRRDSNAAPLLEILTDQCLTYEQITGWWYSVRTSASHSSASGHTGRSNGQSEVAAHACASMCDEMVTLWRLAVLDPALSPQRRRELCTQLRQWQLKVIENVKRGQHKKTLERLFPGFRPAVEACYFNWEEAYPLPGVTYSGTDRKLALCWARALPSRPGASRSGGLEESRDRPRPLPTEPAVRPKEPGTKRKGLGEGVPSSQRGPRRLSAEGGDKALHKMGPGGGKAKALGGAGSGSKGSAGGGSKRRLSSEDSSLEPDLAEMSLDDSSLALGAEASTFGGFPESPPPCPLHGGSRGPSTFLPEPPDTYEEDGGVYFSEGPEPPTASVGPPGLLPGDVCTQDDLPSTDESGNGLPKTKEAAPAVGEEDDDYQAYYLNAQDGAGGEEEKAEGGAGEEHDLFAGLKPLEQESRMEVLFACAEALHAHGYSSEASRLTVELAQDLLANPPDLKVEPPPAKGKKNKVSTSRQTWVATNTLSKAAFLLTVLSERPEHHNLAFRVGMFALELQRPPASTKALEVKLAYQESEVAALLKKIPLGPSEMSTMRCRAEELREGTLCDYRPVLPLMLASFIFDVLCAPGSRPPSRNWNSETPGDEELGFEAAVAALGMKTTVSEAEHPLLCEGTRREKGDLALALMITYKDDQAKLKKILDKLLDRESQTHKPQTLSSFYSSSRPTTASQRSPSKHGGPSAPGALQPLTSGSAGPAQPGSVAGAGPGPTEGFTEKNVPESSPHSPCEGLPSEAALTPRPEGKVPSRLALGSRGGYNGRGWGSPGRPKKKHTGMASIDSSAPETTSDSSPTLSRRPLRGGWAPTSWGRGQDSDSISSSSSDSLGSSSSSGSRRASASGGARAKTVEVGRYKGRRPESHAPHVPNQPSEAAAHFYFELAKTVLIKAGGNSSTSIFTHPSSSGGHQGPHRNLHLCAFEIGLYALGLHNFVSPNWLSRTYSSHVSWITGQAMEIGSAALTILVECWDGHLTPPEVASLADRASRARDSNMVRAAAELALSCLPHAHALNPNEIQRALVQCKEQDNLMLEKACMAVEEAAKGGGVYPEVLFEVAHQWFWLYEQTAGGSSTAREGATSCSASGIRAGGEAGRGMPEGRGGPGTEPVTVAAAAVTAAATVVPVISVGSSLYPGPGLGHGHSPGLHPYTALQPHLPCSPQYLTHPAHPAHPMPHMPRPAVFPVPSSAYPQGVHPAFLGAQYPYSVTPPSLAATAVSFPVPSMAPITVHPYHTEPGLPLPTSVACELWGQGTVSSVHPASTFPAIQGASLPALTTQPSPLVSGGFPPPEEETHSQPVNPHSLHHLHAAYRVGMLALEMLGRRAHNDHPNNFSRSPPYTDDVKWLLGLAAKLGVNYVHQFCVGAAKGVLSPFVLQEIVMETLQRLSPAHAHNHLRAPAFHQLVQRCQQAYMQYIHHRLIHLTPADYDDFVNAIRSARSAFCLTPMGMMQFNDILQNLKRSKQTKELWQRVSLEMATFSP
inactive: pictilisib -0.253 | crizotinib 0.027 | [3] -0.027 | duvelisib -0.145 | gandotinib -0.153 | tozasertib 0.169 | doramapimod -0.084 | bafetinib -0.257 | [4] 0.205 | nilotinib -0.009 | [5] 0.129 | dasatinib 0.085 | [6] 0.07 | [1] 0.042 | quisinostat -0.051 | tipifarnib -0.065 | [7] 0.067 | [2] -0.112

WIPI2 isoform 6 (UniProt Q9Y4P8)
inactive: pictilisib -0.102 | [3] 0.025 | gandotinib 0.181 | bafetinib -0.013 | [4] -0.089

ZBTB40 (UniProt Q9NUA8)
Sequence of UniProt Q9NUA8 (Q9NUA8 whole entry, looked up): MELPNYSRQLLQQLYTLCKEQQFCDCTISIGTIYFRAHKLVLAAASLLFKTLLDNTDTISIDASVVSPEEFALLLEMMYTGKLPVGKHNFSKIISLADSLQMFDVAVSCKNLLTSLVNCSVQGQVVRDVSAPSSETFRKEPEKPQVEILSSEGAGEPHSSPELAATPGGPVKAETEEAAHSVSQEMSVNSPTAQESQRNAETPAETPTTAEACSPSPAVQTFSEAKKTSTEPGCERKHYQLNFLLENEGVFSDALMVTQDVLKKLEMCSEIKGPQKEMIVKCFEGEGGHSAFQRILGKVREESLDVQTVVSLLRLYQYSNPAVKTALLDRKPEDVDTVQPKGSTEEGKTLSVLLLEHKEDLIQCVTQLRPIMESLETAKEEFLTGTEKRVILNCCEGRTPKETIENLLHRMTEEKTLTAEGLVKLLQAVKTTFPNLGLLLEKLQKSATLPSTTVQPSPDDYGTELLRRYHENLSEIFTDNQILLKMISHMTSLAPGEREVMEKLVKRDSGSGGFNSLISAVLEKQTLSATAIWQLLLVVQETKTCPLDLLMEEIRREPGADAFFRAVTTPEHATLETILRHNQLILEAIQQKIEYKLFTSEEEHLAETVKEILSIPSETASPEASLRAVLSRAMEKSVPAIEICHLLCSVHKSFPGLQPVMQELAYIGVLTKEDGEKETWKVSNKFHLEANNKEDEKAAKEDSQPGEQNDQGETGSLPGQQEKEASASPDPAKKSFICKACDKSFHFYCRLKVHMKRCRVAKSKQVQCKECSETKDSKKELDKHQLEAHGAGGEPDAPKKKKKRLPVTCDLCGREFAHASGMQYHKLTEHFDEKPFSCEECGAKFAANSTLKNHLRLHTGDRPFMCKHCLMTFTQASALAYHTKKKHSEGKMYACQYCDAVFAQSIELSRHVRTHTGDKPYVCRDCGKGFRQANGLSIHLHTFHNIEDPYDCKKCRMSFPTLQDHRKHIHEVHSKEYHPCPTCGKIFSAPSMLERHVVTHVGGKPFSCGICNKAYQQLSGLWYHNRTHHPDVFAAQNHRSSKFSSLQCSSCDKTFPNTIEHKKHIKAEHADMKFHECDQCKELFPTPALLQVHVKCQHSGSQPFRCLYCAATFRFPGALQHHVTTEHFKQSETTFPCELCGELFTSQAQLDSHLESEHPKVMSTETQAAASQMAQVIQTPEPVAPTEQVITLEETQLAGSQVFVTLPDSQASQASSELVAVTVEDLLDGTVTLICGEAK
inactive: lapatinib 0.022 | crizotinib 0.036 | [3] -0.249 | duvelisib 0.018 | gandotinib 0.219 | doramapimod -0.02 | [4] 0.004 | nilotinib -0.076 | [5] 0.29 | dasatinib -0.024 | [6] 0.086 | [1] -0.051 | quisinostat -0.01 | tipifarnib 0.078 | [7] -0.018 | [8] 0.004 | [2] 0.058

ZNF644 (UniProt Q9H582)
inactive: pictilisib -0.133 | crizotinib -0.026 | [3] 0.04 | duvelisib -0.069 | gandotinib -0.015 | tozasertib 0.015 | doramapimod 0.037 | bafetinib -0.165 | [4] 0.086 | nilotinib -0.062 | [5] 0.153 | dasatinib 0.066 | [6] 0.017 | [1] -0.061 | quisinostat -0.026 | tipifarnib -0.012 | [7] 0.058 | [2] -0.167

ZYG11A (UniProt Q6WRX3)
inactive: lapatinib -0.301 | pictilisib 0.031 | [3] -0.306 | gandotinib 0.192 | bafetinib -0.378 | [4] 0.323 | nilotinib 0.151 | [5] -0.077 | [6] -0.227 | tipifarnib -0.124 | [8] 0.085 | [2] -0.068

WAC isoform 5 (UniProt Q9BTA9)
inactive: duvelisib 0.226 | dasatinib -0.336 | [1] 0.254 | [2] -0.129

ZFYVE19 isoform 3 (UniProt Q96K21)
Sequence of UniProt Q96K21 (Q96K21 whole entry, looked up): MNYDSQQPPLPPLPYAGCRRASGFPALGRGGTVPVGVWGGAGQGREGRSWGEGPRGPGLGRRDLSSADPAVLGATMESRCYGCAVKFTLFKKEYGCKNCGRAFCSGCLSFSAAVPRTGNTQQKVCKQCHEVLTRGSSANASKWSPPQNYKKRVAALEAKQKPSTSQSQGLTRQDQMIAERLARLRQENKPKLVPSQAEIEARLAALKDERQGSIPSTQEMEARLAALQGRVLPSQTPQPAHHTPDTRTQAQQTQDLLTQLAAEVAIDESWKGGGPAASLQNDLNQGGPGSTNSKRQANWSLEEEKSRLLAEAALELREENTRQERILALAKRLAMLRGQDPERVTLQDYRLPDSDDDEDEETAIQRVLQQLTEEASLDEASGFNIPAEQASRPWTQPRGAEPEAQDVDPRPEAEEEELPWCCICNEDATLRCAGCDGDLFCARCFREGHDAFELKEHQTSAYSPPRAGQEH
inactive: lapatinib 0.114 | pictilisib -0.02 | bafetinib -0.013 | [8] -0.002
